According to PubChem BioAssay (NCATS):
Records with an inconclusive call do not appear. Values without a mark were called inactive. The call rests on the fitted dose curve; in most records, active means well fitted activation curve with a large enough effect; inconclusive means small, poorly fitted or top-dose-only effect; inactive means no such curve, though single readings can be large or run the other way.

Molecular target: D(1A) dopamine receptor (Homo sapiens) (UniProt P21728)
Assay: HTS Assay for Allosteric Agonists of the Human D1 Dopamine Receptor: Primary Screen for Potentiators (AID 488982); further: 0% is about no effect
Details: HEK293 T-REx D1 inducible cells, calcium flux, kinetic fluorescence; series mostly up to 8.37 µM; activity, positive = potentiation: at the top concentration
Excerpt: Dopamine receptors (DARs) are involved in the etiology and/or therapy of a number of neuropsychiatric and endocrine disorders. For instance, all receptor-based antiparkinsonian drugs work via stimulating the […] DAR subtype whereas all FDA-approved antipsychotic agents are antagonists of this receptor. […] There are three different types of allosteric modulators that we are seeking, two of which will stimulate or augment receptor signaling, allosteric agonists and potentiators, while the third, allosteric antagonists, will attenuate receptor signaling. The present primary screening assay measures compound agonism by tracking calcium flux in a […], inducible Hek293 Trex D1 cell line.
Freshly passaged cells are plated in 1536 well black, clear bottom plates at a density of 4000 cells/well in 3 ul of complete media containing 1x tetracycline inducer. After an overnight incubation at 30 C in 5% CO2, cells are loaded with 2 ul of the no wash Calcium Assay Kit (ABD Bioquest) and incubated at room temperature for 30 to 90 minutes. A 10 cycle (1 second/cycle) baseline measurement is taken and then the FDSS online 1536 pintool delivers 23 nl of compound library (as well as dopamine controls) to the plate. The plate is measured for kinetically at 1 cycle/sec for 180 seconds and is considered to be the agonist portion of the assay (eg, compounds which activate a positive calcium response during this portion are flagged as potential agonists). Following the 180 second read, 1 ul of an EC20 of dopamine is delivered by an onboard pipette head. Measurements are taken kinetically for an additional 180 seconds.

Chain of D(1A) dopamine receptor (Homo sapiens) (P21728 whole entry, looked up): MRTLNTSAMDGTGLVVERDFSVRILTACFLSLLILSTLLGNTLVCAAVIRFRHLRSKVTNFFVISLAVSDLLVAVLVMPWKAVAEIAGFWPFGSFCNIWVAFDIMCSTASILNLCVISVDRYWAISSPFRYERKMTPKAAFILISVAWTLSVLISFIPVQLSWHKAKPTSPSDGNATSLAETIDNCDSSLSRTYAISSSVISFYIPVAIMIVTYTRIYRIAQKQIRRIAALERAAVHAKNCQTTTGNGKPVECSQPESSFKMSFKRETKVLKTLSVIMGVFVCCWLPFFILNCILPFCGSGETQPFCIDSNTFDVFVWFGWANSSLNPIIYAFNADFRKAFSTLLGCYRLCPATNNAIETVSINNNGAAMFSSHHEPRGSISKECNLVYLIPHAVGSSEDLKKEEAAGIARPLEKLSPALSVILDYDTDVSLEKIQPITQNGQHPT

SMILES	activity, positive = potentiation [%]
O=C1c2ccccc2C(=O)c2c(NCCc3ccc(O)cc3)ccc(NCCc3ccc(O)cc3)c21	1.64
C[C@H](Cc1ccccc1)Nc1ncnc2c1ncn2[C@@H]1O[C@H](CO)[C@@H](O)[C@H]1O	5.2
N#C/C(=C\c1ccc(O)c(O)c1)C(=O)Nc1ccccc1	-7.69
Nc1c(S(=O)(=O)O)cc(Nc2ccc(Nc3nc(Cl)nc(Nc4ccc(S(=O)(=O)O)cc4)n3)c(S(=O)(=O)O)c2)c2c1C(=O)c1ccccc1C2=O	10.2
CC[N+](CC)(CC)CC	11.7
CN1C2CCCC1CC(NC(=O)c1nn(C)c3ccccc13)C2 (stereo unspecified)	10.2
N.N.O=C(O)C1(C(=O)O)CCC1.[Pt+2]	-8.88
CCc1ccc(/C=C2/SC(=S)NC2=O)cc1	-19.8
O=Nc1c(-c2c(O)[nH]c3ccccc23)[nH]c2ccccc12	-43
C1CCC(N=C(NC23CC4CC(CC(C4)C2)C3)N2CCOCC2)CC1	6.23
Cc1cccc(/C=C/c2ccccc2)n1	-18.9
